PubChem BioAssay (NCATS)
Records with an inconclusive call do not appear. The source made the active and inactive calls. Calls follow the shape of the dose curve; as a rule, active = well fitted cell-killing curve with a large enough effect; inconclusive = small, poorly fitted or top-dose-only effect, or effect the other way; inactive = flat fitted curve, though single readings scatter.

How the values were obtained:
Test in all cases: Primary qHTS to identify gynecologic anti-cancer compounds using libraries of approved drugs and bioactive compounds (AID 1345084); also: nearly all actives have a fitted effect of over 55% in size
[1] = tested on: C33A; settings: Gynecologic cancer cell panel viability, ATPlite luminescence, 48 h; series mostly up to 57.5 µM
How it was run: (§1)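 Cells, 1,000 per well, plated 16 h, then exposed 48 h at 37 C to compounds. Viability by ATPlite luminescence after 15 min at room temperature.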

[2] = tested on: CAOV3; settings: Gynecologic cancer cell panel viability, ATPlite luminescence, 48 h; series mostly up to 57.5 µM
How it was run: as §1

[3] = tested on: CASKI; settings: Gynecologic cancer cell panel viability, ATPlite luminescence, 48 h; series mostly up to 57.5 µM
How it was run: as §1

[4] = tested on: Es-2; settings: Gynecologic cancer cell panel viability, ATPlite luminescence, 48 h; series mostly up to 57.5 µM
How it was run: as §1

[5] = tested on: HeLa; settings: Gynecologic cancer cell panel viability, ATPlite luminescence, 48 h; series mostly up to 57.5 µM
How it was run: as §1

[6] = tested on: Hek293T; settings: Gynecologic cancer cell panel viability, ATPlite luminescence, 48 h, control line for the selectivity index; series mostly up to 57.5 µM
How it was run: as §1

[7] = tested on: JEG-3; settings: Gynecologic cancer cell panel viability, ATPlite luminescence, 48 h; series mostly up to 57.5 µM
How it was run: as §1

[8] = tested on: OV90; settings: Gynecologic cancer cell panel viability, ATPlite luminescence, 48 h; series mostly up to 57.5 µM
How it was run: as §1

[9] = tested on: PA-1; settings: Gynecologic cancer cell panel viability, ATPlite luminescence, 48 h; series mostly up to 57.5 µM
How it was run: as §1

[10] = tested on: Tov-21-G; settings: Gynecologic cancer cell panel viability, ATPlite luminescence, 48 h; series mostly up to 57.5 µM
How it was run: as §1

[11] = tested on: Tov112D; settings: Gynecologic cancer cell panel viability, ATPlite luminescence, 48 h; series mostly up to 57.5 µM
How it was run: as §1

Measured: Potency

C=C1CC[C@@H]2[C@](C)(CO)[C@H](O)CC[C@@]2(C)[C@@H]1C/C=C1/C(=O)OCC1OC(=O)/C(=C/CO)C(O)C[C@@H]1C(=C)CC[C@@H]2[C@](C)(CO)[C@H](O)CC[C@]21C (some centres not stated)
inactive: [1] | [2] | [3] | [4] | [5] | [6] | [7] | [8] | [9] | [10] | [11]

CC(C)c1noc(C2CCN(c3ncnc(Nc4ccc(S(C)(=O)=O)cc4F)c3[N+](=O)[O-])CC2)n1
inactive: [1] | [2] | [3] | [4] | [5] | [6] | [7] | [8] | [9] | [10] | [11]

COc1ccc(NC(=O)c2ccc(-c3ccc(C(=N)N)cc3C)cc2)cc1N1CCN(C)CC1
inactive: [1] | [2] | [3] | [4] | [5] | [6] | [7] | [8] | [9] | [10] | [11]

Cc1ccnn1-c1ccc(C(=O)N2CCN(S(=O)(=O)c3ccc(Cl)c(C(F)(F)F)c3)CC2)cc1
inactive: [1] | [2] | [3] | [4] | [5] | [6] | [7] | [8] | [9] | [10] | [11]

CC(=O)C=C=C1C(C)(C)CC(O)CC1(C)O[C@@H]1O[C@H](CO[C@H]2OC[C@](O)(CO)[C@H]2O)[C@@H](O)[C@H](O)[C@H]1O (some centres not stated)
inactive: [1] | [2] | [3] | [4] | [5] | [6] | [7] | [8] | [9] | [10] | [11]

C/C(=C/CO)CCC1C(C)CCC2C(C)(C)CCCC12C (configuration not stated)
inactive: [1] | [2] | [3] | [4] | [5] | [6] | [7] | [8] | [9] | [10] | [11]

O=C(NS(=O)(=O)c1ccc(Br)s1)c1ccc(Cl)cc1Cl
inactive: [1] | [2] | [3] | [4] | [5] | [6] | [7] | [8] | [9] | [10] | [11]

O=C(c1ccc(F)cc1)N1CCCC(c2nc(-c3ccc(F)cc3)no2)C1 (configuration not stated)
inactive: [1] | [2] | [3] | [4] | [5] | [6] | [7] | [8] | [9] | [10] | [11]

O=C(Nc1cccnn1)N1CCN(c2nccc(-c3ccc(F)c(F)c3)n2)CC1
inactive: [1] | [2] | [3] | [4] | [5] | [6] | [7] | [8] | [9] | [10] | [11]

CC(C)=C[C@@H]1[C@H](CO[C@@H]2O[C@H](CO)[C@@H](O)[C@H](O)[C@H]2O)C1(C)C
inactive: [1] | [2] | [3] | [4] | [5] | [6] | [7] | [8] | [9] | [10] | [11]

Clc1ccc(Cn2c(Cc3ccccc3)nc3ccccc32)cc1
inactive: [1] | [2] | [3] | [4] | [5] | [6] | [7] | [8] | [9] | [10] | [11]

CCn1c(N)c(C(=O)NC)c(=O)c2ccc(C#CC(C)(O)COC)nc21 (configuration not stated)
inactive: [1] | [2] | [3] | [4] | [5] | [6] | [7] | [8] | [9] | [10] | [11]

O=C(Nc1ccc(Cl)cc1)C1CCCN(C(=O)c2cccc(-c3ccco3)c2)C1 (configuration not stated)
inactive: [1] | [2] | [3] | [4] | [5] | [6] | [7] | [8] | [9] | [10] | [11]

COCCN(C(=O)c1cc(OC)c(OC)c(OC)c1)c1nc(-c2ccccc2)cs1
inactive: [1] | [2] | [3] | [4] | [5] | [6] | [7] | [8] | [9] | [10] | [11]

COc1cc(/C=C/C(=O)NCCn2c(C(F)(F)F)cc3ccccc32)cc(OC)c1OC
inactive: [1] | [2] | [3] | [4] | [5] | [6] | [7] | [8] | [9] | [10] | [11]

COc1ccccc1C(=O)Nc1cc2c(cc1N1CCCC1)n(C)c(=O)n2C
inactive: [1] | [2] | [3] | [4] | [5] | [6] | [7] | [8] | [9] | [10] | [11]

CC(C)n1c(=O)c(C(=O)NC2CC3CCC(C2)N3C[C@@H](O)CN(C)S(C)(=O)=O)cc2ccccc21 (some centres not stated)
inactive: [1] | [2] | [3] | [4] | [5] | [6] | [7] | [8] | [9] | [10] | [11]
